According to PubChem BioAssay:
For some assays here: Measured potencies and affinities stand elsewhere. Inconclusive results are not listed. Some of the results follow. Activity calls are given as the source filed them. Unless noted, the rule behind the calls is not given here.

How the values were obtained:
[1] = cytotoxicity in PAX8-dependent RMG-1 cells, dose response, cell-based, cherry-pick (AID 687029;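 active = signal drop whose fitted half-maximal concentration is at most twice the top valid dose, in every test run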;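 note: cells exposed to compound for 96 hours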)
[2] = cytotoxicity in IOSE-T80 ovarian epithelial cells, dose response, selectivity assay for PAX8 inhibitor project, cell-based, cherry-pick (AID 687032;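 active = fitted half-maximal concentration for viability loss no higher than twice the top valid dose, in every repeat run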;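 note: cells exposed to compound for 96 h before reading; 0% = neutral control wells and -100% = 2 µM mitoxantrone kill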)
[3] = inhibitors of CMV-promoter luciferase reporter, dose response, counter-screen for Pax8 inhibitor project, cell-based, HEK293, luminescence, dry powder (AID 743020;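 active = signal-lowering compounds whose fitted half-maximal concentration is at or below twice the top tested dose in every run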;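 note: HEK293 cells stably expressing the CMV luciferase reporter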)
[4] = non-specific cell cytotoxicity, dose response, cytotoxicity control for PAX8 inhibitor project, plate reader, dry powder samples (AID 743021)
[5] = HeLa cell cytotoxicity, dose response, cytotoxicity control, ATP luminescence, cherry-pick samples (AID 687004;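 active = a fitted half-maximal concentration no higher than twice the top valid tested dose, with signal falling as cells die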;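 note: 0% = neutral control median and -100% = staurosporine 10 µM control median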)
[6] = IOSE-T80 ovarian epithelial cell cytotoxicity, dose response, cytotoxicity control for PAX8 inhibitor project, plate reader, dry powder samples (AID 743045);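 note: 0% = neutral control median and -100% = positive control median; more negative values mean more cell killing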
[7] = A2780 ovarian cancer cell cytotoxicity, dose response, cytotoxicity control, plate reader, dry powder samples (AID 743046);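 note: 0% = neutral control wells and -100% = cytotoxic reference compound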
[8] = IGROV1 ovarian cancer cell cytotoxicity, dose response, PAX8 inhibitor project, plate reader, dry powder samples (AID 743043);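 note: more negative means fewer viable cells or more cytotoxicity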
[9] = NIH:OVCAR-3 ovarian cancer cell cytotoxicity, dose response, PAX8 inhibitor project, plate reader, dry powder samples (AID 743044); conditions: NIH:OVCAR-3 ovarian cancer cell viability, hits give low values; at 4.2 µM unless noted
[10] = cytotoxicity in OVCAR8 ovarian cancer cells, dose response, PAX8 project, cell-based, plate reader, dry powder samples (AID 743197)
[11] = inhibitors of PAX8-driven TPO luciferase reporter, dose response, RMG-I cells, cherry-pick (AID 687027;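 active = every replicate test run called active, with the signal dropping as expected and potency within twice the top valid dose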)
[12] = DNA binders by acridine orange displacement, dose response, counter-screen for EWS/Fli inhibitor project, biochemical, fluorescence polarization, cherry-pick (AID 720586;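 active = fitted curve reaches a 35% signal fall AC35 below twice the sample's top valid tested dose, actives reach about 48 µM in these data; inactive = the rest, including activity in the rising direction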;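 note: 0% = neutral control median and -100% = 10 µM mitoxantrone control median; lower polarization ratio signals compound binding to DNA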)
[13] = A549 cell cytotoxicity, dose response, cytotoxicity control, plate reader, cherry-pick, antagonist series (AID 743412);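 note: 0% = neutral control wells and -100% = positive control wells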
[14] = HepG2 cell cytotoxicity, dose response, cytotoxicity control, plate reader, cherry-pick, antagonist series (AID 743416);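 note: 0% = neutral control wells and -100% = positive control wells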

CC(=O)OC(C)(C)/C=C/C(=O)C(C)(O)C1C(O)CC2(C)C3CC=C4C(CC(O)C(=O)C4(C)C)C3(C)C(=O)CC12C (configuration not stated)
inactive: outcome [1] | outcome [2] | outcome [3] | outcome [4]

COC(=O)C1=C(c2ccc(F)cc2OCc2ccccc2)C[C@@H]2CC[C@H]1N2C(=O)NCc1ccc2[nH]ccc2c1
inactive: outcome [1] | outcome [2] | outcome [3] | outcome [4]

C[C@H]1CN([C@@H](C)CO)C(=O)CCCn2nncc2CO[C@H]1CN(C)C(=O)Oc1cccc2ccccc12
inactive: outcome [5]

CC[C@H](C)[C@@H]1NC(=O)CNC(=O)c2csc(n2)[C@H](C(C)(C)O)OC(=O)C(C)(C)[C@H](CCCC(C)(Cl)Cl)OC(=O)c2csc1n2
inactive: outcome [1] | outcome [2] | outcome [3] | outcome [4]

O=C(Cc1ccncc1)N1CCCCN2[C@H](C1)[C@H](c1ccc(C#Cc3ccccc3F)cc1)[C@@H]2CO
inactive: outcome [1] | outcome [2] | outcome [3] | outcome [4] | outcome [6] | outcome [7]

C=C1C(C)C2C(Cc3ccccc3)NC(=O)C23OC(=O)/C=C/C(O)CCCC(C)C/C=C/C3C1O (configuration not stated)
inactive: outcome [1] | outcome [2]

COC(=O)C1=C(c2ccc(F)cc2OCc2ccccc2)C[C@@H]2CC[C@H]1N2C(=O)NC1Cc2ccccc2C1
inactive: outcome [1] | outcome [2] | outcome [3] | outcome [4]

O=C(Cc1cccnc1)N1CCCCN2[C@H](C1)[C@H](c1ccc(/C=C/c3ccccc3)cc1)[C@@H]2CO
inactive: outcome [1] | outcome [2] | outcome [3] | outcome [8] | outcome [6]

O=C(Cc1ccccn1)N1CCCCN2[C@@H](CO)[C@@H](c3ccc(-c4ccccc4F)cc3)[C@@H]2C1
inactive: outcome [1] | outcome [2] | outcome [3] | outcome [8] | max activity [9] 31.6% [at 0.5 µM] | outcome [6] | outcome [7] | outcome [10]

O=c1[nH]c2ccccc2n1C1CCN(C(c2cc3ccccc3o2)c2nnnn2Cc2ccccc2)CC1 (configuration not stated)
inactive: outcome [1] | outcome [2] | outcome [3]

O=c1[nH]c2ccccc2n1C1CCN(C(c2ccccc2OC(F)(F)F)c2nnnn2-c2ccc3c(c2)OCCO3)CC1 (configuration not stated)
inactive: outcome [1]

CCCc1nc2ccc(Br)cc2c(=O)n1-c1ccc([N+](=O)[O-])c(C(F)(F)F)c1
inactive: outcome [11] | outcome [1] | outcome [2] | outcome [3] | outcome [4]

CC12CCC3C(CCC4(O)CC(O)CCC34C=NO)C1(O)CCC2C1=COC(=O)C1 (configuration not stated)
inactive: outcome [1] | outcome [2] | outcome [3] | outcome [4]

C[C@@H]1CN([C@@H](C)CO)C(=O)CCCn2nncc2CO[C@H]1CN(C)C(=O)Oc1cccc2ccccc12
inactive: outcome [5]

O=c1[nH]c2ccccc2n1C1CCN(C(c2cc3ccccc3o2)c2nnnn2-c2ccc3c(c2)OCCO3)CC1 (configuration not stated)
inactive: outcome [1]

CCn1nc(/C=C/c2ccccc2)nc2c(=O)n(C)c(=O)nc1-2
inactive: outcome [1]

CSCCC(c1nnnn1-c1ccc2c(c1)OCCO2)N1CCC(n2c(=O)[nH]c3ccccc32)CC1 (configuration not stated)
inactive: outcome [1] | outcome [2] | outcome [3] | outcome [4]

CC1=CC(C)CC(C)OC(=O)CC(c2ccc(O)cc2)NC(=O)C(Cc2c(Br)[nH]c3ccccc23)N(C)C(=O)C(C)NC(=O)C(C)C1 (configuration not stated)
inactive: outcome [1] | outcome [2] | outcome [3] | outcome [4]

C[C@@H]1O[C@@H](O[C@@H]2C=C3CCC4C(CC[C@]5(C)[C@@H](c6ccc(=O)oc6)CC[C@]45O)[C@@]3(C)CC2)[C@H](O)[C@H](O)[C@H]1O (some centres not stated)
inactive: outcome [1] | outcome [2] | outcome [3] | outcome [4]

NC(=O)c1cn(C2OC(CO)C(O)C2O)c2ncnc(N)c12 (configuration not stated)
inactive: outcome [1] | outcome [2]

CC1=C(O)C(=O)C=C2C1=CC=C1C2(C)CCC2(C)C3CC(C)(C(=O)O)CCC3(C)CCC12C (configuration not stated)
inactive: outcome [1] | outcome [2] | outcome [3]

COC1CC2C=C(C)C=CC=CC(=O)NC(c3ccccc3)CC=CCCC(O)CC(=O)C2=C1O (configuration not stated)
inactive: outcome [1] | outcome [3]

COC(=O)C1=C(c2ccc(F)cc2OCc2ccccc2)C[C@@H]2CC[C@H]1N2C(=O)NCc1ccc(C)cc1
inactive: outcome [1] | outcome [3] | outcome [4]

COc1ccc(CC2C(=O)NC(C)C(=O)N(C)C3C(=O)N(C)C(Cc4ccc(O)c(c4)Oc4ccc(cc4)C3O)C(=O)NC(C)C(=O)NC(C)C(=O)N2C)cc1 (configuration not stated)
inactive: outcome [1] | outcome [2] | outcome [4]

CN1C2CCC1/C(=C/c1ccccn1)C(=O)/C2=C\c1ccccn1
inactive: outcome [1] | outcome [2] | outcome [4]

C=Cc1cc(OC)c2c(c1)c(=O)oc1c2cc(OC)c2c(O)ccc(C3OC(C)C(O)C(C)(O)C3O)c21 (configuration not stated)
inactive: outcome [1] | outcome [4]

C[C@]12CC[C@H](O)C[C@H]1CC[C@@H]1[C@@H]2CC[C@]2(C)[C@@H](C3=CC(=O)OC3)CC[C@]12O
inactive: outcome [1] | outcome [3] | outcome [4]

O=C1NC2C(=CC(O)C(O)C2O)c2cc3c(cc21)OCO3 (configuration not stated)
inactive: outcome [1] | outcome [3] | outcome [4]

CC(=O)OC(C)(C)/C=C/C(=O)C(C)(O)C1[C@H](O)C[C@@]2(C)C3CC=C4C(CC[C@@H](O)C4(C)C)[C@]3(CO)C(=O)C[C@]12C (some centres not stated)
inactive: outcome [1] | outcome [3] | outcome [4]

CC12CCC3C(CCC4(O)CC(O)CCC34C=O)C1(O)CCC2C1=CC(=O)OC1 (configuration not stated)
inactive: outcome [1] | outcome [2] | outcome [4]

COC1C(O)C(C)OC(OC2CCC3(C)C(CCC4C3C(O)CC3(C)C(C5=CC(=O)OC5)CCC43O)C2)C1O (configuration not stated)
inactive: outcome [1] | outcome [2] | outcome [4]

CC1CC(C)CC(C)C(O)C(C#N)=CC=CCC(C2CCCC2C(=O)O)OC(=O)CC(O)C(C)C1 (configuration not stated)
inactive: outcome [1] | outcome [3] | outcome [4]

COc1cc(C2c3cc4c(c(O)c3CC3COC(=O)C32)OCO4)cc(OC)c1OC (configuration not stated)
inactive: outcome [1] | outcome [2] | outcome [4]

COc1ccc(C(c2nnnn2Cc2ccccc2)N2CCC(n3c(=O)[nH]c4ccccc43)CC2)cc1 (configuration not stated)
inactive: outcome [1] | outcome [3] | outcome [4]

CCC(C)C1NC(=O)C(NC(=O)C(CC(C)C)N(C)C(=O)C2CCCN2C(=O)C(C)O)C(C)OC(=O)C(Cc2ccc(OC)cc2)N(C)C(=O)C2CCCN2C(=O)C(CC(C)C)NC(=O)[C@H](C)C(=O)[C@H](C(C)C)OC(=O)CC1O (some centres not stated)
inactive: outcome [1] | outcome [3] | outcome [4]

COc1cccc(C(c2nnnn2Cc2ccccc2)N2CCC(n3c(=O)[nH]c4ccccc43)CC2)c1OC (configuration not stated)
inactive: outcome [1] | outcome [2] | outcome [4]

NC(=S)c1cn(C2OC(CO)C(O)C2O)c2ncnc(N)c12 (configuration not stated)
inactive: outcome [1] | outcome [3] | outcome [4]

CC(=O)OC1CC(OC2C(O)CC(OC3C(O)CC(OC4CCC5(C)C(CCC6C5CCC5(C)C(C7=CC(=O)OC7)C(O)CC65O)C4)OC3C)OC2C)OC(C)C1OC1OC(CO)C(O)C(O)C1O (configuration not stated)
inactive: outcome [1] | outcome [4]

COC(=O)C12OCC34C(CC5C(C)=C(O)C(=O)CC5(C)C3C(O)C1O)OC(=O)C(OC(=O)/C=C(\C)C(C)C)C24 (configuration not stated)
inactive: outcome [1] | outcome [2] | outcome [4]

CC1CCC/C=C/C2CC(O)CC2C(O)/C=C/C(=O)O1 (configuration not stated)
inactive: outcome [1] | outcome [2] | outcome [4]

CC(=CCOc1ccc2ccc(=O)oc2c1)C1=CC(=O)C(C)(C)O1
inactive: outcome [1] | outcome [2] | outcome [4]

Cc1c(C(=O)c2cccc3ccccc23)c2cccc3c2n1[C@H](CN1CCOCC1)CO3
inactive: outcome [1] | outcome [3] | outcome [4]

O=C(c1ccccc1)C(CN1CCCC1)c1ccccc1 (configuration not stated)
inactive: outcome [1] | outcome [2] | outcome [4]

COc1cccc(C(c2nnnn2-c2ccc3c(c2)OCCO3)N2CCC(n3c(=O)[nH]c4ccccc43)CC2)c1OC (configuration not stated)
inactive: outcome [1] | outcome [2] | outcome [4]

C[C@]12CC[C@H](O)C[C@H]1CC[C@@H]1[C@@H]2C[C@@H](O)[C@]2(C)[C@@H](C3=CC(=O)OC3)CC[C@]12O
inactive: outcome [1] | outcome [2] | outcome [4]

CN(C)CC(C(=O)Cc1ccccc1)c1ccccc1 (configuration not stated)
inactive: outcome [1] | outcome [3] | outcome [4]

CC(=O)OC1CC(OC2C(O)CC(OC3C(O)CC(OC4CCC5(C)C(CCC6C5CCC5(C)C(C7=CC(=O)OC7)CCC65O)C4)OC3C)OC2C)OC(C)C1OC1OC(CO)C(O)C(O)C1O (configuration not stated)
inactive: outcome [1] | outcome [2] | outcome [4]

Cc1ccc(C(=O)N[C@@H](C)CN2C3=NC[C@@H](Cc4ccccc4)N3C[C@H]2Cc2ccc(O)cc2)cc1Br
inactive: outcome [1] | outcome [3] | outcome [4]

CSCCC(c1nnnn1Cc1ccccc1)N1CCC(n2c(=O)[nH]c3ccccc32)CC1 (configuration not stated)
inactive: outcome [1] | outcome [3] | outcome [4]

O=C(C1CC1)N1C[C@@H]2N[C@H](C1)[C@@H]2c1ccc(-c2ccncc2)cc1
inactive: outcome [1] | outcome [2] | outcome [4]

Cc1ccc(OC(=O)N(C)C[C@@H]2OCc3ccccc3-c3c(n(C)c4ccccc34)C(=O)N([C@@H](C)CO)C[C@H]2C)cc1
inactive: outcome [1] | outcome [2] | outcome [4] | outcome [8] | outcome [6] | activity change, negative = cytotoxicity [7] -16.8% [at 8 µM]

O=C1NC2C(O)C(O)C(O)C(O)C2c2cc3c(c(O)c21)OCO3 (configuration not stated)
inactive: outcome [1] | outcome [2] | outcome [4]

C[C@@H]1O[C@@H](O[C@H]2C[C@@H](O)[C@]3(CO)[C@H]4[C@H](O)C[C@]5(C)[C@@H](C6COC(=O)C6)CC[C@]5(O)[C@@H]4CC[C@]3(O)C2)[C@H](O)[C@H](O)[C@H]1O (some centres not stated)
inactive: outcome [1] | outcome [2] | outcome [4]

CCC1CN2CCc3cc(OC)c(OC)cc3C2CC1CC1NCCc2c1[nH]c1ccc(O)cc21 (configuration not stated)
inactive: outcome [1] | outcome [2] | outcome [4]

CC12CCC(O)CC1CCC1C2CCC2(C)C(C3=CC(=O)OC3)CCC12O (configuration not stated)
inactive: outcome [1] | outcome [4]

O=C1NC(=O)N(CCc2ccc(F)cc2)C(=O)/C1=C/C=C/c1ccccc1
inactive: outcome [12]

O=Cc1cn(Cc2cccc([N+](=O)[O-])c2)c2ccccc12
inactive: outcome [13]

COc1ccc(-c2ccc([C@@H]3[C@@H](CO)N4CCCCN(C(=O)Cc5ccccc5)C[C@H]34)cc2)cc1
inactive: outcome [3] | outcome [8] | max activity [9] -18.2% [at 35 µM] | outcome [6] | outcome [7] | outcome [10]

CNC(=O)Oc1cccc(-c2cn3cc(Cl)ccc3n2)c1
inactive: outcome [13] | outcome [14]
